From PubChem BioAssay (EPA / NIEHS)
Calls of active or inactive are those of the source. How the source made its calls: active means hit-call score of the fitted dose curve at least 0.9, where 1 is the maximum; inactive means score below 0.9.

Read-out: Cytochrome P450 4A22 (Homo sapiens) (UniProt Q5TCH4)
Experiment: LTEA_HepaRG_CYP4A22: Life Technologies and Expression Analysis (LTEA) Assay for Cytochrome P450 4A22 (CYP4A22) using HepaRG (AID 2283495)
Conditions: mRNA level, 48 h; actives raise or lower the signal
Procedure: LTEA_HepaRG is a cell based, multiplexed-readout assay that uses HepaRG, a human liver cell line, with measurements taken at 48 hours after chemical dosing on a 96-well plate.LTEA_HepaRG_CYP4A22 is one of 102 assay component(s) measured in the LTEA HepaRG cell culture assay. It is a marker of NR mediated metabolism.Data from the assay component LTEA_HepaRG_CYP4A22 was analyzed into 1 endpoint. This assay endpoint, LTEA_HepaRG_CYP4A22, was analyzed with bidirectional fitting relative to DMSO as the negative control and baseline of activity. Using a type of inducible reporter, measures of mRNA induction for gain or loss-of-signal activity can be used to understand regulation of transcription factor activity. To generalize the intended target to other relatable targets, this assay endpoint is annotated to the cyp intended target family, where the subfamily is xenobiotic metabolism.
A total of 1060 chemcials from the ToxCast library were tested in eight-point concentration-response experiments. Cell culture and cytotoxicity assays were conducted at Thermo Fisher Scientific's Custom Services facility (Madison, WI). A single lot of human HepaRG cells (Thermo Fisher Scientific, Frederick, MD) was used for the cell culture experiments. 96-well format collagen type I coated plates of human HepaRG cells were prepared using established methods. Briefly, cryopreserved HepaRG cells were thawed, plated at a density of approximately 100,000 cells/well in HepaRG Thaw, Plate, and General Purpose media (HPRG770, Thermo Fisher Scientific), and incubated for 48 hours. 0.5% DMSO was selected as vehicle control to balance the requisite need of DMSO in HepaRG cultures to maintain differentiation (for example, baseline metabolism, proportions of hepatocytes vs. cholangiocytes), while enabling further hepatic receptor pathway activation (for example, PXR and CAR) in response to chemical exposure. 48 hours after plating, the culture medium was replaced with HepaRG Serum-Free Incudtion Media. Cells were exposed to each test chemical in duplicate and maintained in CO2 incubators for another 48 hours. Chemical plates were thawed to room temperature and 200x concentrations of treatment groups were prepared. 8-point conentration-reponse curves were made with the highest exposure at 100 uM, followed by half-log dilutions, all in 0.5% DMSO. Each test plate contained variouse controls, induction positive controls (1mM phenobarbital), cytotoxicity positive controls ([…] aflatoxin B1), vehicle controls (0.5% DMSO), and total lysis controls (0.5% DMSO). Cell morphology images were taken using an Essen IncuCyte FLR automated microscope, with six 96-well plates imaged in about 24 minutes. Images were captured and exported and JPEG files. Spent culture media was transfered to black-well plates for the LDH assay, and remaining media was sorted at -80 C for later use. Cells were treated with RLT buffer and frozen until shipped for gene expression analysis. Total RNA was isolated from the cell suspension in 75 uL of Buffer RLT (Qiagen, Germantown, MD 20874) by Quintiles/Expression Analysis (Durham, NC) using a custom isolation procedure. Total RNA from each plate well was transferred to a preamplification plate. Fluidigm's 96.96 Dynamic ArrayTM (Fluidigm, Amsterdam, the Netherlands) technology was used for gene expression analyses by quantitative reverse transcription polymerase chain reaction (qRT-PCR, performed by Quintiles/Expression Analysis, Durham, NC)89. Standard TaqManTM Assays (Applied Biosystems/ThermoFisher Scientific, Foster City, CA) were used to assess the expression of 93 genes selected based on their selectivity and sensitivity to important hepatic receptors known to be modulated by environmental chemicals; importance in human hepatocyte functionality; and hepatotoxicity. […]

| SMILES | outcome | AC50 |
| --- | --- | --- |
| CC(C)Oc1cccc(NC(=O)c2ccccc2C(F)(F)F)c1 | inactive |  |
| COP(=S)(OC)Oc1ccc([N+](=O)[O-])c(C)c1 | inactive |  |
| N#Cc1c[nH]cc1-c1cccc2c1OC(F)(F)O2 |  | 84.8 µM (active) |
| O=C1C2CC=CCC2C(=O)N1SC(Cl)(Cl)Cl (stereo not given) | inactive |  |
| CO/N=C(/C1=NOCCO1)c1ccccc1Oc1ncnc(Oc2ccccc2Cl)c1F |  | 20.5 µM (active) |
| Cc1ccc(N=CN(C)C=Nc2ccc(C)cc2C)c(C)c1 | inactive |  |
| Clc1cccc(C(Cl)(Cl)Cl)n1 | inactive |  |
| COc1cc(OC)nc(NC(=O)NS(=O)(=O)c2ncccc2OCC(F)(F)F)n1 |  | 0.628 µM (active) |
| CC(C)N1C(=O)c2ccccc2NS1(=O)=O | inactive |  |
| CCCC(=NOCC)C1=C(O)CC(CC(C)SCC)CC1=O (stereo not given) | inactive |  |
| Cc1cnc(C2=NC(C)(C(C)C)C(=O)N2)c(C(=O)O)c1 (stereo not given) | inactive |  |
| CCCCOCN(C(=O)CCl)c1c(CC)cccc1CC | inactive |  |
| COc1cc(Cl)c(OC)cc1Cl | inactive |  |
| CC(C)Nc1nc(Cl)nc(NC(C)C)n1 | inactive |  |
| COP(=O)(OC)O/C(C)=C/C(=O)N(C)C | inactive |  |
| COC(=O)NS(=O)(=O)c1ccc(N)cc1 | inactive |  |
| CCC(C)n1c(=O)[nH]c(C)c(Br)c1=O (stereo not given) |  | 7.06 µM (active) |
| CN/C(=N\[N+](=O)[O-])NCc1cnc(Cl)s1 | inactive |  |
| CCN(CC)c1nc(C)cc(OP(=S)(OC)OC)n1 | inactive |  |
| CC1(C)C(C=C(Cl)Cl)C1C(=O)OC(C#N)c1cccc(Oc2ccccc2)c1 (stereo not given) | inactive |  |

| SMILES | outcome | AC50 |
| --- | --- | --- |
| N#CN=C1SCCN1Cc1ccc(Cl)nc1 | inactive |  |
| Nc1c(Cl)c(Cl)nc(C(=O)O)c1Cl | inactive |  |
| COC(=O)NC(=S)Nc1ccccc1NC(=S)NC(=O)OC | inactive |  |
| CCCN(CC)CC1COC2(CCC(C(C)(C)C)CC2)O1 (stereo not given) | inactive |  |
| CCOc1nc(F)cc2nc(S(=O)(=O)Nc3c(Cl)cccc3Cl)nn12 | inactive |  |
| Nc1c(Cl)c(F)nc(OCC(=O)O)c1Cl | inactive |  |
| OC(c1ccc(Cl)cc1)(c1ccc(Cl)cc1)C(Cl)(Cl)Cl | inactive |  |
| Cn1c(-c2ccccc2)cc(-c2ccccc2)[n+]1C |  | 24 µM (active) |
| CCNP(=S)(OC)O/C(C)=C/C(=O)OC(C)C (stereo not given) | inactive |  |
| CC(C)(C)C(=O)C(Oc1ccc(Cl)cc1)n1cncn1 (stereo not given) |  | 30.1 µM (active) |
| CC1(C)CON(Cc2ccccc2Cl)C1=O | inactive |  |
| CCOP(=O)(OCC)Oc1nc(Cl)c(Cl)cc1Cl |  | 90.1 µM (active) |
| Clc1nc(Cl)nc(Nc2ccccc2Cl)n1 | inactive |  |
| Cc1cc(C)nc(Nc2ccccc2)n1 | inactive |  |
| CS(=O)(=O)c1cc(C(F)(F)F)ccc1C(=O)c1cnoc1C1CC1 | inactive |  |
| O=c1n(Cl)c(=O)n(Cl)c(=O)n1Cl | inactive |  |
| CCSC(=O)N1CCCCCC1 | inactive |  |
| CC(C)N1C(=O)N(c2ccccc2)CSC1=NC(C)(C)C |  | 63.6 µM (active) |
| COCC(=O)N(c1c(C)cccc1C)C(C)C(=O)OC (stereo not given) | inactive |  |
| COc1ccc(-c2ccccc2)cc1NNC(=O)OC(C)C | inactive |  |
